Several values for one entry are separate records, joined by “and”; a condition that tells them apart may be missing. Equal values may be shown once. Screen size: about 330,000 compounds; about 1,500 (0.45%) were called active. Roughly 6% stayed inconclusive and do not appear here. The call rests on the fitted dose curve; tested in A549 cells. The entries come from a sample that favours actives as a whole. Where a call stands in place of a potency, no number is given. A structure can be active in one record and inactive in another.
Test: qHTS for Stage-Specific Inhibitors of Vaccinia Orthopoxvirus: Venus Reporter Primary qHTS; further: nearly all actives have a fitted effect of over 30% in size
Conditions: Vaccinia virus Venus reporter expression, fluorescence; series mostly up to 36.5 µM
Potency means the concentration at half of the fitted maximal effect.

Row | SMILES | Potency | activity change, negative = inhibition
1 | Cc1cnc(NC(=O)CSc2nnc(-c3ccc(Cl)cc3Cl)n2N)s1 | inactive | –
2 | COC(=O)c1ccc2nc(-c3ccc(C)cc3)c(Cc3ccc(OC)cc3C)n2c1 | inactive | –
3 | Cc1cccc(NC(=O)NC(=S)NC(=O)c2ccccc2)c1 | 10 µM (active) | –
4 | C#CCOCCOCCOCCNc1nc(N2CCN(C(=O)CCCCCCCCCCNC(=O)[C@H](CCCCN)n3cc(C)nn3)CC2)nc(N2CCN(C(=O)CCCCCCCCCCNC(=O)[C@H](CO)n3cc(CCCSC)nn3)CC2)n1 | 7.94 µM (active) | –
5 | CC(=O)OC1C2(CC3N4C(=O)C5(CO)SSC4(CC31O)C(=O)N5C)OC(C)C(C)(C)C2=O (configuration not stated) | 3.16 µM (active) | –
6 | CCCCCCCNc1ccc(/C=C/c2ccnc3ccccc23)cc1 | inactive | –
7 | COc1ccc(-c2nn(-c3ccccc3)cc2/C=N/Nc2ccccn2)cc1OC | 14.1 µM (active) | –
8 | COc1cc(CNc2ncnc3c2ncn3[C@H]2CN(Cc3cccs3)C[C@@H](CO)O2)cc(OC)c1OC | inactive | –
9 | Cc1cn(COC/C=C/c2ccccc2)c(=O)[nH]c1=O | inactive | –
10 | CN(Cc1cn(Cc2ccc(C(F)(F)F)cc2)nn1)C1CN(Cc2cn(Cc3ccc(C(F)(F)F)cc3)nn2)S(=O)(=O)C1 (configuration not stated) | inactive | –
11 | Cc1cc(C)n2c(NCc3ccccc3)c(CC(C)C)nc2n1 | inactive | –
12 | N#Cc1ccc(C(C(=O)NCc2ccccc2)n2c(=O)c(-c3ccco3)nc3ccccc32)cc1 (configuration not stated) | inactive | –
13 | CCCCNC(=O)C[C@@H]1C[C@@]2(C(=O)OC)CC(C)(C)CC=C2N(Cc2ccco2)C1=O | inactive | –
14 | O=C(Cc1ccc2c(c1)CCCC2)Nc1ccccc1Cl | inactive | –
15 | Cc1ccccc1-c1csc(C(O)c2cccc(Cl)c2)n1 (configuration not stated) | inactive | –
16 | O=C1CCN(Cc2ccc(-c3ccccc3)cc2)CCN1Cc1ccccn1 | inactive | –
17 | Cc1ccc(C(=O)Nc2nc3ccc(Cl)cc3s2)o1 | – | -7.19% [at 7.34 µM] (inactive)
18 | COC(=O)C1=CN(c2c(C)cc(C)cc2C)C(N)=C(C#N)C1c1cccc(F)c1 (configuration not stated) | inactive | –
19 | Cc1[nH]n(-c2cccc(Cl)c2)c(=O)c1-c1ccc(Cl)cc1 | 28.2 µM (active) | –

Row | SMILES | Potency | activity change, negative = inhibition
20 | O=C(NCc1cccnc1)c1cc(C2CCCN(C(=O)C3CCCCC3)C2)on1 (configuration not stated) | inactive | –
21 | COc1cc(C(O)c2nc(-c3cnn(C)c3)cs2)ccc1F (configuration not stated) | inactive | –
22 | Cn1c(=O)[nH]c(=O)c2c1nc(N1CCN(C(c3ccccc3)c3ccccc3)CC1)n2CCO | 12.6 µM (active) | –
23 | CCOc1ccc(CCN2C(=S)N([C@@H](CC(C)C)CN3CCC[C@@H]3CN3C(=S)NC[C@@H]3Cc3ccc(O)cc3)C[C@@H]2CC(C)C)cc1 | inactive | –
24 | COC(=O)[C@]12CCCCC=C1N(Cc1ccco1)C(=O)[C@H](CC(=O)NCCCCc1ccccc1)C2 | inactive | –
25 | Cc1ccc(NC(=O)Nc2cccc(C(F)(F)F)c2)nc1 | inactive | –
26 | CCOCCC(=O)Nc1ccc2c(c1)c(=O)n(C)n2-c1ccc2ccccc2c1 | inactive | –
27 | S=c1[nH]c(=S)c2n[nH]nc2[nH]1 | inactive | –
28 | Cc1ccc(-c2nn(-c3ccccc3)cc2/C=N/NC(=O)c2ccc3c(c2)OCO3)cc1 | inactive | –
29 | c1ccc(Cc2c(-c3ccco3)nc3c4ccccc4ccn23)cc1 | inactive | –
30 | COc1ccc(C(C)C)cc1-c1ccc2nncn2c1 | inactive | –
31 | CCn1c(=O)c(=O)[nH]c2c(=O)oc3ccc(S(=O)(=O)Nc4ccc(OC)cc4)cc3c21 | inactive | –
32 | CC(C)(C)NCC(O)COc1cccc2[nH]c(=O)[nH]c12 (configuration not stated) | inactive | –
33 | CCOc1ccc2nc(N3CCCN(CCCn4cccn4)CC3)nc(C)c2c1 | inactive | –
34 | CCCCCn1nnnc1-c1nc2cc3ccccc3cc2[nH]c1=O | inactive | –
35 | COc1cccc(CNCCc2c[nH]c3ccccc23)c1OCc1ccccc1F | 10 µM (active) | –
36 | COc1ccc(C(=O)NCc2nnc(SCC(=O)NC3=NCCS3)n2C)cc1 | inactive | –
37 | O=c1[nH]c(NCCO)nnc1Cc1ccc(Cl)cc1 | inactive | –
38 | CN(C)CCNC(=O)Nc1cccc(Cl)c1Cl | inactive | –

Row | SMILES | Potency | activity change, negative = inhibition
39 | COc1cccc(CNC(=O)[C@@H]2CCCN2C(=O)[C@@H]2CCCN2C(=O)c2ccccc2)c1 | inactive | –
40 | CCCCC[C@H](C)N1C[C@@H](COCc2ccccc2)Oc2cc(N3CC[C@@H](N(C)C)C3)ccc2S1(=O)=O | inactive | –
41 | CCOC(=O)C1C(C)C(C(C)(C)C)N(S(=O)(=O)c2ccc(C)cc2)C1c1ccccc1 (configuration not stated) | inactive | –
42 | C=CC(=O)Nc1ccc(Nc2ccnc(Nc3ccc(N4CCN(C)CC4)cc3)n2)cc1 | 10 µM (active) | –
43 | OCC(O)C(O)C(O)C(O)C=Nc1ccc(/C=C/c2ccnc3ccccc23)cc1 (configuration not stated) | inactive | –
44 | N#Cc1c(Cl)c(Cl)c(Cl)c(C#N)c1Cl | inactive and 14.1 µM (active) | –
45 | COc1ccc(OC)c(Cc2nnc(CCC(=O)NC3CCCC3)o2)c1 | inactive | –
46 | CCCCOc1ccc(C(=O)NO)cc1 | inactive | –
47 | CCC(C)(O)C(=O)OC1C(=O)OC2CC3C(C)=CC(=O)C(O)C3(C)C3C4(O)OCC23C1C(C)C4O (configuration not stated) | 0.316 µM (active) | –
48 | C=CCC[C@H](CCCCC)OC(=O)/C=C/[C@H](O)[C@@H](O)C[C@@H](O)CC=C | inactive | –
49 | O=C(Nc1ccc(C(=O)N2CCOCC2)cc1)Nc1cccc(C(F)(F)F)c1 | inactive | –
50 | COc1ccc(/C=C2\SC(=S)N(CCC(=O)N3CCOCC3)C2=O)cc1OC | inactive | –
51 | CCOc1ccc(/C=N/NC(N)=S)cc1 | 1 µM (active) | –
52 | Cc1noc(C)c1COc1ccc2ccc(=O)oc2c1 | inactive | –
53 | CC(C)OC(=O)c1ccc(COc2ccc3ccc(=O)oc3c2)o1 | inactive | –
54 | CC(C)CNc1ncnc2c1cnn2Cc1ccc(Cl)cc1 | inactive | –
55 | Cc1ccc(S(=O)(=O)N2[C@@H](Cc3ccccc3)CO[C@H]2CC(=O)OCc2ccccc2)cc1 | inactive | –
56 | CC(=O)NCCNC(=O)c1cc(-c2cccc3ccccc23)nc2ccccc12 | inactive | –
57 | COc1cccc(/C=C2\SC(=S)N(CCCC(=O)N3CCOCC3)C2=O)c1 | 12.6 µM (active) | –
